Screens as filed in PubChem BioAssay.
Pf growth 48h: Primary qHTS for delayed death inhibitors of the malarial parasite plastid, 48 hour incubation; P. falciparum luciferase growth in erythrocytes, 48 h; Potency, µM (highest dose often 28.7 µM), without a hit: at the highest dose activity change, negative = inhibition, actives largely listed as inhibitors; 310,000 tested, 5.9% active; also: potency is read from the fitted curve at half-maximal effect
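Firefly luciferase activity from engineered P. falciparum reports growth; inhibitors lower the luminescent signal. Cultures contained 2% hematocrit erythrocytes at 0.1% final parasitemia.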
HCV inh: qHTS Assay for Inhibitors of Hepatitis C Virus (HCV); Potency, µM (doses to about 41.8 µM), for inactives: top-dose activity change, negative = inhibition, actives largely listed as inhibitors; 340,000 tested, 3.4% active; Huh7.5.1 HCVcc-Cre infection, luciferase reporter, 44 h; AID 651820, 2012; also: potency is read from the fitted curve at half-maximal effect
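Seed cells (1,000/well) for 4 h; treat with compound and infect with HCVcc-Cre, moi about 0.5. Incubate 44 h, then detect luciferase activity.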
Marburg entry inh: qHTS for inhibitors of binding or entry into cells for Marburg Virus | Marburg virus pseudotyped entry inhibition, cell reporter | Potency, µM (highest dose often 37.8 µM), without a hit: top-dose activity change, negative = inhibition, actives largely listed as inhibitors | 300,000 tested, 1.8% active | AID 540276, 2011; calls by dose curve; tested in HEK293 cells; also: potency is read from the fitted curve at half-maximal effect
Pf growth 96h: Primary qHTS for delayed death inhibitors of the malarial parasite plastid, 96 hour incubation. Potency, µM (titrated, usually from 28.7 µM), inactives show at the highest dose activity change, negative = inhibition, hits mostly inhibitors. 320,000 tested, 6.9% active. AID 504834, 2011. P. falciparum luciferase reporter growth, 96 h; also: potency is read from the fitted curve at half-maximal effect
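Cell-based qHTS: luciferase-tagged P. falciparum in erythrocytes (2% hematocrit, 0.05% parasitemia final) incubated with compounds for 96 hours, 37 C, 5% CO2; luciferase detection reagent then added and luminescence measured.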
HCMV inh: qHTS Assay for inhibitors of the human cytomegalovirus (HCMV). AID 1259415, 2018. HFF cells, HCMV-luciferase reporter, 72 h; active compounds read low. activity change, negative = inhibition, % at 57.5 µM. 410,000 tested, 4.5% active; in the data active = activity change below about -60%; inconclusive = no clear call, values can overlap the other calls; inactive = above about -39%
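Human foreskin fibroblasts infected with luciferase-reporter HCMV at MOI 1 PFU/cell, compounds at two doses. Luciferase measured 72 h post infection; normalized to buffer-only basal and Salinomycin (10uM) controls.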
Lassa entry inh: qHTS for Inhibitors of binding or entry into cells for Lassa Virus; Lassa virus pseudotype entry inhibition, cell reporter; Potency, µM (top dose mostly 37.9 µM), inactives show at the top dose activity change, negative = inhibition, usual class: inhibitors; 300,000 tested, 1.2% active; calls by dose curve; tested in HEK293 cells; also: potency is read from the fitted curve at half-maximal effect; nearly all actives have a fitted effect of over 50% in size
* hit, by the source's call; ? = inconclusive; . = not tested or not shown; [ ] = dose if it differs, or a comment. In the library only some 14% were active in any assay of this set; here they are far more common. Unless noted, calls follow the shape of the dose curve; as a rule, active = well fitted inhibition curve with a large enough effect; inconclusive = small, poorly fitted or top-dose-only effect, or another doubt; inactive = no such curve, though single readings can be large or run the other way. % is scaled to controls: 0 for no effect and ±100 for the full control effect.

SMILES	Pf growth 48h	HCV inh	Marburg entry inh	Pf growth 96h	HCMV inh	Lassa entry inh
CCOc1c(Cl)cc(CNc2ccc(N3CCCC3)cc2)cc1OC	-27%	-7%	?	42%	-65*	?
CN1CCC(N(C)S(=O)(=O)c2ccc(NC(=O)COc3cccc(C(F)(F)F)c3)cc2)CC1	?	?	?	13µM*	-17	5%
CN(Cc1ccc(F)cc1)C(=O)c1cccc(S(=O)(=O)N2CCN(c3ccc(F)cc3)CC2)c1	-44%	10µM*	?	?	-38	?
C[N+](C)(C)CCOC(=O)C1(c2ccccc2)CCCC1	-14%	19%	?	.	-25	7%
Fc1cccc(-n2ncc(-c3nnnn3-c3ccccc3)c2C(F)(F)F)c1	-5%	?	-2%	?	-24	?
CC(Oc1ccc(Br)cc1)C(=O)Nc1ccc(S(=O)(=O)N(C)C2CCN(C)CC2)cc1 (stereo unspecified)	?	6.3µM*	?	?	?	?
CCOC(=O)N1CCN(Cc2nc3c(c(=O)n(C)c(=O)n3C)n2Cc2ccc(F)cc2)CC1	?	-13%	4%	?	4	?
CC(=O)N1CCN(C(=O)c2cc(S(=O)(=O)N(C)Cc3ccccc3)ccc2Cl)CC1	?	11%	-14%	61%	-5	4%
CC1CCC(NC(=O)c2ccc3c(c2)N(Cc2ccccc2F)C(=O)c2ccccc2S3(=O)=O)CC1 (stereo unspecified)	.	.	?	.	57	-8%[46.1 µM]
Cc1oc(-c2ccccc2Cl)nc1CN1CCCCC1CO (stereo unspecified)	-13%	-6%	.	?	-2	.
NNC(=O)c1cc2ccccc2cc1NS(=O)(=O)c1ccccc1	5.9µM*	-29%	8%	?	20	?
CCO[C@@H]1OC(C(=O)NCc2nc3ccccc3[nH]2)=C[C@H](C)[C@H]1CCCO	2%	-17%	.	5%	-40	.
CCOc1ccc(NC(=O)c2cccc(OC(=S)N3CCOCC3)c2)cc1	?	-7%	-18%[46.1 µM]	2%	-68*	0%
Cc1nn2c(=O)[nH]cnc2c1Cl	.	.	.	.	1	.
C/C(=C\CNc1ncnc2nc[nH]c12)CO	.	-65%	.	.	18	.
CCCCc1cc(=O)oc2cc(OCC(=O)N3C[C@H]4C[C@@H](C3)c3cccc(=O)n3C4)ccc12	11%	2%	.	8.3µM*	-27	.
S=c1[nH]nc(C2CCCCC2)n1Cc1ccccc1	12%	-4%	-23%[46.1 µM]	-3%	?	?
COCCOC(=O)C1=C(C)NC(C)=C(C(=O)OCCOC)C1/C=C/c1ccccc1OC	?	11%	10%[46.1 µM]	9.3µM*	87	?
COc1ccc(-c2nnc(CSc3nnc(-c4ccncc4)n3C3CCCCC3)o2)cc1OC	?	-8%	18%	9.3µM*	40	22%
O=C(Nc1cccc2ccccc12)c1ccc2sc([C@H]3C[C@H](O)[C@@H](CO)O3)nc2c1	.	.	.	.	-25	.
CN1CCN(C(=O)c2cccc(-c3ccc4nncn4c3)c2)CC1	.	.	.	.	-14	.
Nc1nc(SCc2ccc([N+](=O)[O-])cc2)nc2nc3c(cc12)CCCC3	?	?	-19%	1.5µM*	20	-3%
CCCCNc1c(-c2cccc(-c3ccc(OC)cc3)c2)nc2ccc(C)cn12	3.3µM*	?	.	3.7µM*	3	.
CN(Cc1ccccc1)C(=O)c1ccc(NC(=O)Cc2ccc(NC(=O)C3CCCN(C(=O)c4ccccc4)C3)cc2)cc1 (stereo unspecified)	.	2%[8.37 µM]	.	.	-6	.
Cc1cc(C(=O)NNC(=O)Cc2ccc(Cl)cc2)c(C)o1	3%	5%	-23%[46.1 µM]	-13%	-24	-4%
SMILES	Pf growth 48h	HCV inh	Marburg entry inh	Pf growth 96h	HCMV inh	Lassa entry inh
CC1CCN(S(=O)(=O)c2ccc3c(c2)N(CC(=O)NC(C)C)C(=O)CS3)CC1	.	.	-27%[46.1 µM]	.	14	.
COc1cc(NC(=O)CSc2nc3ccccc3cc2Cc2ccccc2)cc(OC)c1	12µM*	?	?	?	?	?
C=CC[C@@H](CC(=O)N[C@@H](CO)Cc1ccccc1)C(=O)NC[C@H](OC(=O)[C@@H](CC=C)Cc1ccc(F)cc1)c1ccccc1	.	21%	.	.	-64*	.
O=C(CSc1nc2ccccc2n1CC(=O)Nc1ccc(F)cc1F)Nc1ccc(F)cc1	.	.	.	.	1	-1%[46.1 µM]
COc1ccc(-n2ccnc2CN2CCCC(CO)(Cc3cccc(OC)c3)C2)cc1 (stereo unspecified)	?	-11%	?	?	-30	-29%
Cc1cc(=O)[nH]c(N/N=C/c2c(C)nn(-c3ccccc3)c2Cl)n1	4.7µM*	-23%	?	8.3µM*	0	-2%[46.1 µM]
CCCC/C(C)=N/NC(=O)CN(c1ccc(Br)cc1)S(=O)(=O)c1ccccc1	-8%	12%	6%	-27%	-16	2%
CCCCCCCNC(=O)C1(CC2CC(c3ccc(Cl)cc3)=NO2)CCN(C(=O)OC(C)(C)C)CC1 (stereo unspecified)	?	11%	.	5.2µM*	64	.
Cc1[nH]n(-c2cccc([N+](=O)[O-])c2)c(=O)c1-c1ccccc1	?	0%	.	13µM*	-35	.
COc1ccc(NC(=O)c2cccnc2NCCc2ccccc2)cc1	?	?	-22%	1.5µM*	3	3%
C=C(C)c1cccc(C(C)(C)NC(=O)NCc2ccncc2)c1	13µM*	-3%	?	?	-17	20%[46.1 µM]
CCOC(=O)c1sc2nc(C)nc(NCc3ccccc3OC)c2c1C	?	?	?	118%	-73*	-14%[46.1 µM]
CC1(C(=O)Nc2ccc(F)c(Cl)c2)Cc2c(-c3ccccc3)ccnc2O1 (stereo unspecified)	.	.	.	.	-22	.
COc1ccc(NC(=O)CSc2nc3ccccc3cc2Cc2ccccc2)cc1	?	-11%	5%	?	-23	-8%
COc1cc(NC(=O)c2noc3c2CCc2ccccc2-3)cc(OC)c1OC	.	.	-18%[46.1 µM]	.	-16	-18%[46.1 µM]
COc1ccc(-c2nc(C)c(CCNC(=O)c3cc(OC)c(OC)c(OC)c3)s2)cc1OC	.	.	.	.	36	-27%[46.1 µM]
CCCCC[C@@H]1C=C(C(=O)O)[C@H](c2ccc(Br)cc2)N1S(=O)(=O)c1ccc(C)cc1	.	14%	.	.	-22	.
O=[N+]([O-])c1ccc(N/N=C2/CCCCC2c2ccccn2)cc1 (stereo unspecified)	-12%	?	1.1µM*	6%	17	?
